NSD2 inh = blocks human NSD2 histone methyltransferase activity. inhibition, % at 12.5 µM. hit rate 0.07% among 44,000. NSD2-SET H3K36me1 DELFIA fluorescence, biochemical. O96028; in the data active = inhibition above about 54%, passing the limit was not always enough;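 note: inhibitors reduce the monomethyl H3K36 fluorescence signal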
* = called active by the depositor. This excerpt belongs to a sample that is enriched for hits.

Screening O=C(N/N=C/C=C/c1ccccc1)c1ccccc1O returned NSD2 inh 1.
O=c1c(-c2ccccc2)[n+]([O-])c2ccccc2n1OCc1ccccc1 was read as NSD2 inh -3.
Screening CCN(CC)c1ccc(/C=N/NC(=O)c2ccc(C(=O)NO)cc2)c(O)c1 returned NSD2 inh 11.
For CC(=O)Nc1ccc2c(c1)nc1n2CCN(Cc2ccco2)C1 the results were NSD2 inh 0.
Screening O=C(CCCCC(=O)N/N=C/c1c(F)c(F)c(F)c(F)c1F)NO returned NSD2 inh -2.
`O=C(CCCCCC(=O)N/N=C/c1ccncc1Br)NO` gave NSD2 inh -5.
Screening COc1cc([C@H]2OC[C@H]3[C@@H]2CO[C@H]3c2ccc(OC)c(OC)c2)ccc1O returned NSD2 inh -1.
For COc1cc(C2c3c(cc(OC)c(O)c3OC)CC(CO)C2COC2OC(CO)C(O)C(O)C2O)cc(OC)c1O (stereo not given) the results were NSD2 inh 76*.
`O=C(NO)c1cccc(C(=O)N/N=C/c2c(O)cc(O)cc2O)c1` gave NSD2 inh 12.
`O=c1sc(N2CCN(C3CCCCC3)CC2)nc2ccsc12` gave NSD2 inh 6.
`O=C(NO)c1ccc(C(=O)N/N=C/c2ccc(F)cc2)cc1` gave NSD2 inh 4.
Screening COc1ccc(S(=O)(=O)NC2CCN(Cc3cccc(OCCO)c3)CC2)cc1 returned NSD2 inh 2.
`Cc1ccc(N2C(=O)C3C4C=CC(CNC(=S)Nc5ccc(Br)cc5)(O4)C3C2=O)cc1` (stereo not given) gave NSD2 inh 7.
